# Screening results: PubChem BioAssay, National Center for Advancing Translational Sciences (NCATS)
# A selection: hits, their analogues and other compounds. The true share with any hit is near 5.9%.
# GLP1R ag = qHTS of GLP-1 Receptor Agonists; HEK293 GLP-1R CRE-luciferase, luminescence, 4-6 h; cells express a hypersensitive GLP-1R form; Potency, µM (highest dose often 45.6 µM), inactives show top-dose activation, hits mostly activators; 380,000 tested, 0.007% active; AID 624172, 2012; also: % of control where 0% means no effect
# HEK293 tox = qHTS of GLP-1 Receptor Inverse Agonists: Cytotox Screen; HEK293 cAMP-luciferase reporter cells, luminescence, 24 h; 410,000 tested, 0.13% active; AID 624418, 2012; Potency, µM (top dose mostly 38.3 µM), for inactives: at the highest dose activity change, negative = inhibition, hits mostly inhibitors;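 also: loss of luciferase light is scored as toxicity; % is scaled to controls: 0 for no effect and ±100 for the full control effect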
#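 Seeding density was 200 cells/uL; after overnight-length (12 h) culture, 23 nL compounds went on for 24 h at 37 °C. Readout used a luciferase detection reagent, luminescence taken after 12 min at room temperature.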
# RORg inh = qHTS for inhibitors of ROR gamma transcriptional activity | 310,000 tested, 5.4% active | Potency, µM (titrated, usually from 53.6 µM), inactives show at the top dose activity change, negative = inhibition, usual class: inhibitors | Nuclear receptor ROR-gamma (Mus musculus), P51450 | Drosophila S2 Gal4-RORgamma UAS-luciferase reporter, 20 h; also: % is scaled to controls: 0 for no effect and ±100 for the full control effect; nearly all actives have a fitted effect of over 60% in size
# Target sequence (P51450 whole entry, looked up, the tested form may be a part): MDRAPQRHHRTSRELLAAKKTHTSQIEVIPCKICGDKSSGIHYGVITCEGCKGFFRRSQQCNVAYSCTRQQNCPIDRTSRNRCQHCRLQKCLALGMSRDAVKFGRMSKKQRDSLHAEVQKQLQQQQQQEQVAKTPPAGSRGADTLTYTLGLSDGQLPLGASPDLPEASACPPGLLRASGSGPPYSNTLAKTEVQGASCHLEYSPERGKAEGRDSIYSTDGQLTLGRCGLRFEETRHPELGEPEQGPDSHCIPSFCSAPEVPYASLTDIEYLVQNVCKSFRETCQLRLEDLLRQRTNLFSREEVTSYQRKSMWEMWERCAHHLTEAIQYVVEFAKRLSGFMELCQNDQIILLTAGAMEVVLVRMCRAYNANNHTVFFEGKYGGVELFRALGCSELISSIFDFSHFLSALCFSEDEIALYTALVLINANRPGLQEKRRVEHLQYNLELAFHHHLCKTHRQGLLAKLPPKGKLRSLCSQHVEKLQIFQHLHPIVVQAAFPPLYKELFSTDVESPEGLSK
#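 In this cell-based reporter format, copper sulfate (700 uM final) drives Gal4–ROR gamma fusion expression from a metallothionein promoter in Drosophila Schneider cells; compounds preincubated 1 hr, reporter read after 20 hr at ambient temperature.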
# GLP-1R inv ag = qHTS of GLP-1 Receptor Inverse Agonists (Inhibition Mode). HEK293 GLP-1R CRE-luciferase, luminescence, 24 h; GLP-1R form is constitutively active. Glucagon-like peptide 1 receptor (Homo sapiens), P43220. 410,000 tested, 1.6% active. Potency, µM (doses to about 38.3 µM), inactives show at the top dose activity change, negative = inhibition, usual class: inhibitors; also: % is scaled to controls: 0 for no effect and ±100 for the full control effect; nearly all actives have a fitted effect of over 55% in size
#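 Stable HEK293 clone (constitutively active GLP-1R + cAMP-response luciferase); 200 cells/uL plated, 12 h pre-culture, compound 24 hr, 37 deg C/5% CO2; detection reagent 12 min RT; luminescence.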
# VP16 counter = VP16 counterscreen qHTS for inhibitors of ROR gamma transcriptional activity; Drosophila S2 Gal4-VP16 UAS-luciferase, luminescence, 20 h; Potency, µM (highest dose often 53.6 µM), for the others: at the highest dose activity, negative = inhibition, hits mostly inhibitors; 310,000 tested, 3.5% active; AID 2546, 2010;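 also: Gal4-VP16 expression switched on by copper sulfate through the metallothionein promoter; % is scaled to controls: 0 for no effect and ±100 for the full control effect; nearly all actives have a fitted effect of over 50% in size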
# Numbers without * were called inactive; u = inconclusive; x = not tested or not shown; ! = repeats disagree; [ ] = dose if it differs, or a comment. Calls follow the shape of the dose curve; as a rule, active = well fitted curve in the direction sought with a large enough effect; inconclusive = small, poorly fitted or top-dose-only effect, or another doubt; inactive = no such curve, though single readings can be large; an effect the other way counts as inactive or inconclusive. Potency is read from the fitted curve at half-maximal effect.
SMILES,GLP1R ag,HEK293 tox,RORg inh,GLP-1R inv ag,VP16 counter
Cc1cccc(N2CCN(C(=O)Cn3cnc4sc(C)c(S(=O)(=O)N5CCN(c6ncccn6)CC5)c4c3=O)CC2C)c1 (stereo unspecified),-5%,-19%,x,u,x
COc1cc(/C=N/Nc2ccccc2)ccc1O,12%,6%,-11%,2.5µM*,-1%
Cc1ccc(S(=O)(=O)NCCSCc2ccccc2)cc1,7%,70%,27%,u,6%
O=c1c2c(-c3cccs3)csc2[nH]c(=S)n1-c1ccccc1,3%,-11%,2.2µM*,1%,3.5µM*
CCc1c(C)sc2c1CCN(C(=O)Nc1cc(Cl)c(OC)cc1OC)C2c1ccccc1 (stereo unspecified),x,15%,x,-65%,x
CCCCc1ccc(NC(=O)CSc2nc(=O)[nH]c3c2CCCC3)cc1,x,7%,x,13%,x
CCOC(=O)c1cc(C#N)c(=S)[nH]c1C,1%,1%,13µM*,13%,-14%
COc1cc2nc(Nc3ccc(C)c(C)c3)nc(N)c2cc1OC,14%,u,3%,10µM*,-8%
Cc1cc(CN(C)C(=O)c2cc(COc3ccc(C)c(C)c3)on2)on1,1%,23%,18%,u,5%
Cc1cccc(Cn2cc(C(=O)Nc3ccc(F)c(C(F)(F)F)c3)ccc2=O)c1,x,-10%,x,10µM*,x
COc1cc(C(=O)NC(=S)Nc2ccc3c(c2)OCO3)cc(OC)c1OC,0%,17%,14µM*,16%,u
COc1ccc(Cl)cc1C(=O)Nc1nc2ccccc2[nH]1,-4%,-13%,2.2µM*,u,6.3µM*
COc1ccccc1C(c1nnnn1CCc1ccccc1)N1CCN(c2ccccc2)CC1 (stereo unspecified),4%,-7%,-23%[10 µM],8%,4%
O=C1CC(N(CCc2ccccc2)C(=S)Nc2ccccc2)C(=O)N1c1ccccc1 (stereo unspecified),-34%,-21%,u,u,-26%
CC(=O)N1CCc2cc(S(=O)(=O)N3CCc4ccccc43)ccc21,7%,0%,u,14%,13µM*
Cc1ccc(CCNS(=O)(=O)c2cc(-c3cc(C)no3)ccc2C)cc1,x,1%,x,-24%,x
Cc1cccc(NC(=S)N/N=C/c2ccc3c(c2)OCO3)c1,13%,u,-5%,u,-15%
CC(C)N(CCC(=O)c1ccc2ccccc2c1)Cc1ccccc1,-1%,-15%,2.8µM*,-11%,2.5µM*
CCC(=O)N[C@@H]1Cc2ccccc2[C@@H](c2ccccc2)C1,x,x,-38%,x,8.9µM*
O=[N+]([O-])c1ccc(-c2nnc3n2CCCCC3)cc1,-1%,-14%,2%,-23%,1%
COc1ccc(CN(C(=O)c2snc(C(N)=O)c2N)C(C)C(=O)NCc2ccc(F)cc2)cc1 (stereo unspecified),10%,-3%,8%,8%,0%
O=C(NC(=S)Nc1ccccc1Br)C1CCCCC1,22%,u,x,u,x
CC(C)(C)n1nnnc1C(c1ccc(C(F)(F)F)cc1)N(Cc1ccccc1)Cc1ccco1 (stereo unspecified),-8%,4%,6.3µM*,5.6µM*,4µM*
CCCN1CCN(c2ncnc3sc(C(=O)Nc4ccc(OC(F)(F)F)cc4)c(C)c23)CC1,x,-5%,x,10µM*,x
COc1ccc(/C(N)=N/OC(=O)c2c(-c3ccccc3Cl)noc2C)cc1OC,u,u,-36%,u,10µM*
Fc1cc(F)cc(NC(=S)Nc2ccccc2N2CCOCC2)c1,15%,-2%,13µM*,-4%,4%[10 µM]
CC1(C)CC(C)(c2ccc(O)cc2O)N(c2ccc3ccccc3c2)C(=S)N1 (stereo unspecified),-4%,u,7.9µM*,u,u
CCOC(=O)c1ccc2c(c1)N(Cc1ccc(F)cc1Cl)C(=O)c1ccccc1S2(=O)=O,x,5%,x,-8%,x
